Screens from PubChem BioAssay.
D2 antag – antagonists of human D2 dopamine receptor; P14416; HEK293 TREx D2 cells, calcium flux, dopamine EC80; inhibition, % at 10 µM; 2% of 340,000 active; AID 485344; in the data active = inhibition above about 30%; inactive = below that, where a call was filed; note: 0% is about no effect
Target sequence (P14416 whole entry, looked up): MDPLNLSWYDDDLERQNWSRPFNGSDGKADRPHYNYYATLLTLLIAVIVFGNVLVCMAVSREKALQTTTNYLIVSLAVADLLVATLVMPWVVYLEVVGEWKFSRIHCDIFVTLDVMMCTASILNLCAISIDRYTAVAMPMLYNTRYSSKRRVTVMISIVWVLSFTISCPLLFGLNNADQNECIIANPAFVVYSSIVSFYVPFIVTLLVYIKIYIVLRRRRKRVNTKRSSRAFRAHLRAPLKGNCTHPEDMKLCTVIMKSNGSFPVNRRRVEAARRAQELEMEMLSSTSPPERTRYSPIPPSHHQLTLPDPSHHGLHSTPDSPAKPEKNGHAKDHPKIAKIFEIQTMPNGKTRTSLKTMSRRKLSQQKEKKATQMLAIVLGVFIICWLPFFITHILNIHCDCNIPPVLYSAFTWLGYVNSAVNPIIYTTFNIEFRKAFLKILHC
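HEK293 T-REx D2 cells, tet-induced, calcium dye no-wash. Cpd pintool add, 180 s kinetic, then EC80 DA, 180 s kinetic. Ca flux read.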
D2 ag-1 – activates the human D2 dopamine receptor; P14416; HEK293 T-REx D2 cells, calcium flux agonist mode; activation, % at 2 µM; 0.53% of 340,000 active; AID 485358;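 active = activation over 3 SD above normal in the single-dose calcium agonist read, cut at about 30% in these data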; note: 0% is about no effect
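Tetracycline-induced HEK293 T-REx cells with force-coupled D2 receptor, plated overnight at 30 C, loaded with no-wash calcium dye. After a 10 s baseline, compound was pin-added and calcium flux read kinetically for 180 s; calcium rises flagged agonists.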
D2 ag-2 – activates the human D2 dopamine receptor | P14416 | DiscoveRx PathHunter D2 beta-arrestin, luminescence, 90 min; 100% = 57 uM dopamine signal | activation, % (concentration not given with the values) | 0.084% of 360,000 active; in the data active = activation above about 40%; inconclusive = between about 15% and that limit
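Agonist mode: compounds alone added to overnight-plated D2 PathHunter cells for 90 min at 37 C, with 57 uM final dopamine (EC100) defining full response. Beta-arrestin recruitment detected by chemiluminescent reagent, read after 1 h at ambient temperature.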
D2 PAM-1 – D2 dopamine receptor (human) potentiation; HEK293 T-REx D2, calcium flux, EC20 dopamine potentiation; potentiation, % at 10 µM; 0.34% of 340,000 active; AID 485347;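 active = potentiation over 3 SD above the plate norm, cut at about 30% in these data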; note: 0% is about no effect
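Cells plated with tetracycline inducer and held overnight at 30 C; calcium dye loaded 30–90 min at room temperature; baseline taken, compound added and read 180 s; EC20 dopamine then added and read 180 s.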
D2 PAM-2 – human D2 receptor positive allosteric modulation; AID 624464; DiscoveRx D2 beta-arrestin cells, luminescence, 90 min; 100% = 57 uM dopamine signal; 0.23% of 360,000 active; potentiation, % (no concentration beside the values); P14416; in the data active = potentiation above about 50%; inconclusive = mostly about 30% to 49%
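D2 cells co-treated with compound plus 50 nM dopamine (EC20) for 90 min at 37 deg C to detect potentiation. Beta-arrestin recruitment was read as enzyme-fragment luminescence after 1 h at ambient temperature. Full response was set by 57 uM dopamine.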
* = called active by the depositor. An excerpt weighted towards active compounds, which were near 2.4% of everything screened.

`CCOC(=O)c1ccc(NC2=CC(c3ccc(F)cc3)N(c3ccc(C(=O)OCC)cc3)C2=O)cc1` (centres undefined) gave D2 PAM-1 1.
`Clc1ccc(OCCCNCc2ccccc2)c2ccccc12` gave D2 antag 41*, D2 ag-1 4, D2 ag-2 -1, D2 PAM-1 -30 and D2 PAM-2 -15.
Screening CCN1CCC(N2CCN(c3ccc(F)cc3)CC2)CC1 returned D2 antag -8, D2 ag-1 1, D2 ag-2 0, D2 PAM-1 -3 and D2 PAM-2 -4.
Cc1c(C)n(C(=O)CN2CCC(C(N)=O)CC2)c2ccccc12 was read as D2 antag 36*, D2 ag-1 0, D2 ag-2 -2, D2 PAM-1 -6 and D2 PAM-2 -8.
COc1ccccc1NC(=O)CN1C(=O)c2cccc3cccc1c23 was read as D2 ag-1 -1 and D2 PAM-1 -2.
`Cc1nn2c(=O)cc(COC(=O)COc3ccc(F)cc3)nc2s1` gave D2 ag-1 0 and D2 PAM-1 4.
CC(C)CCNC(=O)COc1ccc2c(c1)C(=O)CC(C)(C)O2 was read as D2 antag 0, D2 ag-1 0, D2 ag-2 -2, D2 PAM-1 -1 and D2 PAM-2 2.
Screening CCOc1ccc(C2C(=O)N(C3CCCCCC3)CC(=O)N2CCc2ccc(Cl)cc2)cc1OC (centres undefined) returned D2 ag-1 1 and D2 PAM-1 15.
Screening Cc1nn(-c2ccccc2)c(-n2cccc2)c1C(=O)NCCCN1CCN(c2ccccc2F)CC1 returned D2 ag-1 0 and D2 PAM-1 -22.
Screening O=C(NCCN1CCOCC1)c1ccc([N+](=O)[O-])cc1[N+](=O)[O-] returned D2 antag 43*, D2 ag-1 1, D2 ag-2 7, D2 PAM-1 0 and D2 PAM-2 50*.
CCc1cccc(NC(=O)C2CCN(S(=O)(=O)c3ccc4c(c3)CC(C)N4C(C)=O)CC2)c1 (centres undefined) was read as D2 antag 70*, D2 ag-1 0, D2 ag-2 -5, D2 PAM-1 9 and D2 PAM-2 -1.
CCN1CCN(S(=O)(=O)c2ccc(Cl)c(C(=O)NC3CCCC3)c2)CC1 was read as D2 antag 47*, D2 ag-1 0, D2 ag-2 3, D2 PAM-1 -7 and D2 PAM-2 -6.
Screening CCOC(=O)N1CCN(Cc2ccccn2)CC1 returned D2 antag 14, D2 ag-1 0, D2 ag-2 -1, D2 PAM-1 44* and D2 PAM-2 -3.
Cc1ccc2occ(CC(=O)Nc3ccc(Cl)c(C(F)(F)F)c3)c2c1 was read as D2 ag-1 0 and D2 PAM-1 -6.
Screening O=C(CN1CCC(NC(=O)C2CC2)CC1)Nc1cccc(F)c1 returned D2 antag 31*, D2 ag-1 0, D2 ag-2 -3, D2 PAM-1 -21 and D2 PAM-2 -19.
`COc1ccccc1N(CC(=O)NCc1ccco1)C(=O)CCC(=O)Nc1ccccn1` gave D2 antag -7, D2 ag-1 -1, D2 ag-2 -1, D2 PAM-1 32* and D2 PAM-2 3.
Screening Cc1ccc(NC(=O)CCN2C(=O)NC3(CCCC3)C2=O)c(C)c1 returned D2 antag 51*, D2 ag-1 18, D2 ag-2 -5, D2 PAM-1 -20 and D2 PAM-2 -7.
Screening O=S(=O)(c1ccc(Br)cc1)c1nc(-c2ccco2)oc1SCc1ccccc1Cl returned D2 ag-1 0 and D2 PAM-1 6.
Screening O=C(NCCc1ccc(Cl)cc1)c1ccc(Cn2c(=O)c3cccn3c3cccnc32)cc1 returned D2 ag-1 0 and D2 PAM-1 -1.
For CC(C)NC(=O)COc1coc(CN2CCN(C(=O)c3ccco3)CC2)cc1=O the results were D2 antag 50*, D2 ag-1 0, D2 ag-2 -4, D2 PAM-1 7 and D2 PAM-2 -22.
Screening O=C(Cn1c2[n+](c3ccc(C(F)(F)F)cc31)CCCCC2)Nc1ccc(Br)cc1 returned D2 antag 56*, D2 ag-1 0, D2 ag-2 -3, D2 PAM-1 -25 and D2 PAM-2 -9.
CCOC(=O)C1=C(O)C(=O)N(c2ccc(S(N)(=O)=O)cc2)C1c1cccc([N+](=O)[O-])c1 (centres undefined) was read as D2 antag 22, D2 ag-1 0, D2 ag-2 0, D2 PAM-1 4 and D2 PAM-2 2.
COc1cccc(Cn2c(=O)n(-c3ccc(C)c(F)c3)c(=O)c3sc4ccccc4c32)c1 was read as D2 ag-1 0 and D2 PAM-1 8.
`COc1cc2c(cc1OC)C(c1cc3ccc(C)cc3[nH]c1=O)N(C(=O)c1ccco1)CC2` (centres undefined) gave D2 antag 11, D2 ag-1 3, D2 ag-2 -1, D2 PAM-1 9 and D2 PAM-2 -5.
Screening O=C1NCCN1Cc1ccc(Cl)cc1 returned D2 antag -13, D2 ag-1 0, D2 ag-2 1, D2 PAM-1 49* and D2 PAM-2 -8.
For Cc1ccc(S(=O)(=O)Nc2ccc(N3CCN(C)CC3)nc2)cc1 the results were D2 antag 4, D2 ag-1 -1, D2 ag-2 -7, D2 PAM-1 -14 and D2 PAM-2 -21.
Screening O=C(c1cc([N+](=O)[O-])ccc1Cl)N1CCN(c2ccc([N+](=O)[O-])cc2)CC1 returned D2 antag 41*, D2 ag-1 0, D2 ag-2 8, D2 PAM-1 7 and D2 PAM-2 7.
For Cc1cccc2sc(NC(=O)C3CCCO3)nc12 (centres undefined) the results were D2 antag 32*, D2 ag-1 0, D2 ag-2 -1, D2 PAM-1 -4 and D2 PAM-2 -4.
COc1ccccc1NC(=O)CN1CCN(CC(=O)Nc2ccc(F)cc2)CC1 was read as D2 antag 4, D2 ag-1 0, D2 ag-2 -3, D2 PAM-1 -2 and D2 PAM-2 -5.
CC(=O)c1c(N2CCCCC2)nc(=S)n(Cc2ccccc2)c1C was read as D2 antag -29, D2 ag-1 -1, D2 ag-2 0, D2 PAM-1 5 and D2 PAM-2 8.
For Cc1ccc2c(cnn2C(=O)CCCC(=O)NCc2ccc(Cl)cc2)c1 the results were D2 antag 9, D2 ag-1 0, D2 ag-2 -6, D2 PAM-1 4 and D2 PAM-2 -8.
For CCN1/C(=C/c2ccc3cc(C)ccc3[n+]2CC)Sc2ccccc21 the results were D2 antag 5, D2 ag-1 36*, D2 ag-2 0, D2 PAM-1 10 and D2 PAM-2 -9.
